CCHF vOTU inh-1: blocks the CCHF virus ovarian tumor domain protease | CCHFV vOTU protease, Pep-AMC fluorescence | inhibition, % at 11.5 µM | 0.55% of 370,000 active | AID 651958
SARS 3CLpro inh: SARS-CoV 3CLpro protease inhibition; AID 1706; P0C6X7; 0.14% of 290,000 active; inhibition, % at 6 µM; recombinant SARS-CoV 3CLpro, quenched FRET peptide cleavage; in the data active = inhibition above about 12%
VHR inh abs: blocks human VHR1 dual specificity phosphatase. P51452. recombinant VHR phosphatase, pNPP absorbance. inhibition, % at 13.3 µM. 0.52% of 290,000 active; in the data active = inhibition above about 50%
Target sequence (P51452 whole entry, looked up): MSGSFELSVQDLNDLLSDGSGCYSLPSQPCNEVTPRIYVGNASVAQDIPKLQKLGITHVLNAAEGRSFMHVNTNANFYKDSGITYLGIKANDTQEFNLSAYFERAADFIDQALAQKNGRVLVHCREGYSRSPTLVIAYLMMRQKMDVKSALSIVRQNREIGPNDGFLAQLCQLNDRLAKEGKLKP
BH1578 lux ind: quorum light induction in luxS cqsA deficient V. cholerae; V. cholerae BH1578 lux reporter, luminescence, 6 h; activation, % at 18.7 µM; 0.16% of 350,000 active; AID 588436; in the data active = activation mostly above about 9.7%, no sharp cut-off
PriA SSB inh: blocks PriA binding to SSB C-terminal tail | AlphaScreen SSBct-PriA binding, biotinylated peptide | inhibition, % at 33 µM | 0.6% of 430,000 active | AID 1272365; in the data active = inhibition mostly above about 37%, no sharp cut-off; inactive = mostly below about 20%
TcdB GH inh: inhibitors of Clostridioides difficile toxin B glycohydrolase; TcdB glycohydrolase enzymatic assay, plate reader; inhibition, % at 9.99 µM; 0.24% of 350,000 active; in the data active = inhibition above about 10%
CCHF vOTU inh-2: CCHFV vOTU protease inhibition, confirmation | shares compounds with CCHF vOTU inh-1 | Recombinant CCHFV vOTU, Pep-AMC fluorescence | inhibition, % at 11.5 µM | 17% of 1,900 active | AID 686976
Hits are given with their value; - = inactive; . = not tested or not shown. Hits are enriched below; roughly 1.3% of the tested compounds scored in any of these assays. Rule as the data show it, unless noted: active = inhibition above about 30%; inactive = the rest.

SMILES | CCHF vOTU inh-1 | SARS 3CLpro inh | VHR inh abs | BH1578 lux ind | PriA SSB inh | TcdB GH inh | CCHF vOTU inh-2
COc1ccc(-c2cccc(C(=O)Nc3ccc(C)cc3)c2)cc1 | 31.2 | - | - | - | - | . | -
Cc1onc(-c2ccccc2Cl)c1C(=O)N1CCC(Cc2ccccc2)CC1 | 32 | - | - | - | - | - | -
CCOC(=O)C1(CCc2ccccc2)CCN(C(=O)c2occc2C)CC1 | 32.2 | - | - | - | - | - | -
COc1cccc(-c2nn(CC(=O)N3CCCc4ccccc43)c(=O)c3nc(C)sc23)c1 | . | . | . | . | - | . | .
O=C(O)c1cccc(Cn2c(Cl)c(/C=N/NC(=O)c3cc4ccccc4cc3O)sc2=O)c1 | 30.2 | - | - | - | - | - | -
O=C(Nn1cnc2c(cnn2-c2ccccc2)c1=O)c1ccc(Br)o1 | . | . | . | . | - | . | .
O=C(NCC1CCN(S(=O)(=O)c2cccnc2)CC1)Nc1ccccc1F | . | . | . | . | - | . | .
Cn1ncc2ccc(NC(=O)c3cc4n(n3)CCCO4)cc21 | . | . | . | . | - | . | .
CCC(C(=O)O)N1C(=O)/C(=C/C(C)=C/c2ccccc2)SC1=S (stereo unspecified) | - | - | - | - | - | - | .
O=C1C(=O)c2cccnc2-c2ncccc21 | 111 | . | . | . | . | - | 86
Cc1[nH][nH]c(=O)c1C(c1ccc(-c2ccc(F)cc2)o1)c1c(C)[nH][nH]c1=O | 46 | - | - | - | - | - | -
COC(=O)c1ccc2c(=O)n(CC(=O)NCc3ccc(OC)cc3)c(=S)[nH]c2c1 | . | . | . | . | - | . | .
CC(=O)N(C1=C(N)C(=O)c2ccccc2C1=O)c1ccccc1 | 72.6 | - | . | - | - | - | 63.9
O=C(CCCn1c(=O)oc2ccccc21)N1CCc2ccccc2C1 | 35 | - | - | - | - | . | -
O=[N+]([O-])c1cc(C(F)(F)F)ccc1NC1CCN(Cc2ccccc2)CC1 | - | - | - | - | - | - | .
O=S(=O)(c1ccccc1)c1cc(O)ccc1O | - | - | - | - | - | - | .
COc1ccccc1N1CCN(CCNC(=O)c2cc(OC)c(OC)c(OC)c2)CC1 | . | . | . | . | - | . | .
COc1ccc(-c2nc(CCNS(=O)(=O)c3cccs3)cs2)cc1OC | . | . | . | . | - | . | .
COC(=O)[C@@]12C[C@@H](CC(=O)NCc3ccc(OC)c(OC)c3)C(=O)N(Cc3ccco3)C1=CCC(C)(C)C2 | 37 | . | . | . | . | - | -
S=C(Nc1ccc2nsnc2c1)N1CCCC1 | 104.8 | - | - | - | - | - | -
CS(=O)(=O)c1cc([N+](=O)[O-])c(NC2CCS(=O)(=O)C2)c([N+](=O)[O-])c1 (stereo unspecified) | . | . | . | . | - | . | .
Cc1ccc(-c2cc(NC(=O)CCl)n(-c3ccccc3)n2)cc1 | - | - | - | - | - | . | .
CCCCCCCCN1C(=O)[C@H](CC(=O)NCc2ccc(OC)c(OC)c2)C[C@@]2(C(=O)OC)CC(C)(C)CC=C12 | 37 | . | . | . | . | - | -
CCCCCCCCN1C(=O)[C@H](CC(=O)N2CCCCC2)C[C@@]2(C(=O)OC)CC(C)(C)CC=C12 | 33 | . | . | . | . | - | -
O=C(Nc1ccc(-n2nncc2C23CC4CC(CC(C4)C2)C3)cc1)c1cc2ccccc2oc1=O | . | . | . | . | - | . | .
SMILES | CCHF vOTU inh-1 | SARS 3CLpro inh | VHR inh abs | BH1578 lux ind | PriA SSB inh | TcdB GH inh | CCHF vOTU inh-2
COc1cc(C(=O)c2nccc3cc(OC)c(OC)cc23)c([N+](=O)[O-])cc1OC | 103.1 | - | - | - | - | - | 72.3
Cn1c(=O)[nH]c(=O)c2c1nc(Br)n2Cc1cccc2ccccc12 | . | . | . | . | - | . | .
COc1ccc(OC)c2c1cc(C(=O)N[C@@H](Cc1ccccc1)C(=O)O)n2C | - | - | - | - | - | - | .
O=C(Cc1ccc(NC(=O)C2CCCN(C(=O)c3ccccc3)C2)cc1)Nc1cccc(C(=O)N2CCCCC2)c1 (stereo unspecified) | 32 | . | . | . | . | - | -
CCc1nc2c(OCCC3CCCCC3)cccn2c1N(C)C(=O)c1ccccc1F | - | . | . | - | . | - | .
CS(=O)(=O)c1ccccc1-c1nnc(NC(=O)c2cc([N+](=O)[O-])ccc2Cl)o1 | . | . | . | . | - | . | .
C[N+]1(C)CCC(=C2c3ccccc3CC(=O)c3sccc32)CC1 | 32.5 | - | - | - | - | . | -
CSc1ccccc1NC(=O)C(=O)NCC[C@@H](CCO)c1ccccc1 | . | . | . | . | - | . | .
O=C1OC(c2cccs2)=N/C1=C\c1ccc(-c2ccccc2Cl)o1 | 31.9 | - | - | - | - | - | -
CCSc1nc(N2CCOCC2)c2cnn(CCNC(=O)Cc3cccs3)c2n1 | . | . | . | . | - | . | .
CN(C)c1ccc(C=c2c3ccccc3n3c2cc(-c2ccccc2)[n+]3C)cc1 | 47.8 | . | . | - | - | - | -
O=C(CCn1c(=O)oc2ccccc21)NC1CCCCC1 | . | . | . | . | - | . | .
CN(C)Cc1c(O)ccc2[nH]cnc12 | - | - | - | - | - | . | .
CCCNC(=O)c1ccc2c(=O)n(-c3ccc(OC)cc3)c(SCC(=O)CC(=O)OC)nc2c1 | . | . | . | . | - | . | .
CC1(OC(=O)C2CCCC2)C(=O)C=C2C=C(c3ccsc3)N(C(CO)CO)C=C2C1=O (stereo unspecified) | 31.5 | . | - | - | - | - | -
O=C1CC(C(=O)Nc2ccc(F)cc2)S/C(=N\N=C\c2ccco2)N1 (stereo unspecified) | 35 | - | - | - | . | . | -
CN(C)S(=O)(=O)c1ccc(C(=O)NCC(=O)N/N=C\c2ccc(C(F)(F)F)cc2)cc1 | . | . | . | . | - | . | .
O=C(N/N=C1\C/C(=N\NC(=O)c2ccncc2)c2ccccc21)c1ccncc1 | 93.3 | - | - | - | . | - | 82.9
O=C(c1ccccc1C(=O)N1CCN(c2ccccc2F)CC1)N1CCN(c2ccccc2F)CC1 | - | - | - | - | - | . | .
CCCCCCCCN1C(=O)[C@@H](CC(=O)NCc2cccs2)C[C@@]2(C(=O)OC)C1=C[C@H](C(C)C)O[C@@H]2C1CC1 | 38.9 | . | . | . | . | . | -
O=C(c1ccccc1)c1coc2c1C(=O)c1ccccc1C2=O | 33.5 | - | - | - | - | - | 58.7
COc1ccccc1CCNC(=O)Cc1cn(Cc2ccc(Cl)cc2)c2ccccc12 | . | . | . | . | - | . | .
Clc1ccc(CSc2cccc3cccnc23)cc1Cl | . | . | . | . | - | . | .
Cc1cc2c(C(C)C)c(O)c(O)c(C=O)c2c(O)c1-c1c(C)cc2c(C(C)C)c(O)c(O)c(C=O)c2c1O | 63.3 | - | - | - | . | - | 31.0
COC(=O)c1ccc(C(=O)Nc2ccccc2Cc2nc(-c3cccs3)no2)cc1 | . | . | . | . | - | . | .
SMILES | CCHF vOTU inh-1 | SARS 3CLpro inh | VHR inh abs | BH1578 lux ind | PriA SSB inh | TcdB GH inh | CCHF vOTU inh-2
C=CCOc1ccc(C(c2c(C(=O)O)[nH]c3ccccc23)c2c(C(=O)O)[nH]c3ccccc23)cc1 | 51.3 | - | - | - | - | - | -
CNC(=O)CCCCCNS(=O)(=O)c1ccc(C)cc1 | 31.0 | - | - | - | - | . | -
O=C(c1ccc(F)cc1)N1CCN(c2ccc(Nc3ccncc3)nn2)CC1 | . | . | . | . | - | . | .
COc1ccccc1N1CCN(c2cc(N3CCCC3)nc(C)n2)CC1 | - | - | - | - | - | . | .
O=[N+]([O-])c1ccc(Sc2nc3ccccc3o2)c([N+](=O)[O-])c1 | - | - | - | - | - | - | .
Cc1nc2scc(C)n2c(=O)c1S(=O)(=O)Nc1ccc(OC(F)(F)F)cc1 | 39.5 | - | - | - | - | - | -
